Unmarked numbers belong to inactive results. Records with an inconclusive call do not appear. A call without a number means that no potency is given here. Active and inactive are the calls of the source. Unless noted, calls come from the whole dose curve; as a rule, active = well fitted curve in the direction sought with a large enough effect in the repeat runs; inconclusive = weak or mixed curves; inactive = no such curve, though single readings can be large; an effect the other way counts as inactive or inconclusive.
Tests used:
[1] = qHTS assay to identify small molecule agonists of H2AX - cell viability counter screen (AID 1224847; calls by dose curve; note: nearly all actives have a fitted effect of over 30% in size; note: potency is the fitted concentration of half-maximal effect;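 for activity change, negative = cytotoxicity: wild-type CHO-K1 cells; top concentration of the series differs between compounds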)
Outline: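 CHO-K1 wt, 1000 cells/well, o/n 37C; cpds 15 conc, 3 h 37C, 0.76% DMSO; CellTiter-Glo, 30 min RT, luminescence.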

[2] = qHTS RealTime-Glo MT Cell Viability Assay in HEK293 cells - 32 hour (AID 1224868); note: nearly all actives have a fitted effect of over 50% in size; note: potency is the fitted concentration of half-maximal effect
Outline: (§1)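 Quantitative high-throughput screen of the Tox21 10K library in HEK293: cells and RealTime-Glo reagents plated together, compound added at 5 h, luminescence monitored through 40 h at 37 C.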

[3] = A CellTox Green Cytotoxicity Assay to monitor cytotoxicity in HEK293 cells - 0 hour (AID 1224869); note: nearly all actives have a fitted effect of over 50% in size
Outline: (§2)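 Each value comes from one timepoint of a single continuous run in which HEK293 cells with CellTox Green were exposed to compound for up to 40 h at 37 C, dye fluorescence rising with cell death.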

[4] = qHTS RealTime-Glo MT Cell Viability Assay in HepG2 cells - 40 hour (AID 1224870); note: nearly all actives have a fitted effect of over 50% in size; note: potency is the fitted concentration of half-maximal effect
Outline: (§3)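 Real-time viability: cells seeded at 600 per well together with NanoLuc and cell-permeant prosubstrate, compounds added after 5 h incubation. Luminescence tracked at 0, 8, 16, 24, 32 and 40 h of exposure.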

[5] = qHTS RealTime-Glo MT Cell Viability Assay in HepG2 cells - 8 hour (AID 1224873); note: nearly all actives have a fitted effect of over 55% in size; note: potency is the fitted concentration of half-maximal effect
Outline: as §3

[6] = qHTS RealTime-Glo MT Cell Viability Assay in HEK293 cells - 40 hour (AID 1224874); details: RealTime-Glo luminescence; max response: hits give low values; note: nearly all actives have a fitted effect of over 50% in size; note: potency is the fitted concentration of half-maximal effect
Outline: (§4)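 qHTS format; HEK293 cells with NanoLuc/prosubstrate reagent, 37 C/5% CO2 for 5 h pre-dosing; compounds 23 nL in DMSO; luminescence at each time point reflects viable cells.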

[7] = A CellTox Green Cytotoxicity Assay to monitor cytotoxicity in HEK293 cells - 24 hour (AID 1224875); note: nearly all actives have a fitted effect of over 45% in size; note: potency is the fitted concentration of half-maximal effect
Outline: as §2

[8] = A CellTox Green Cytotoxicity Assay to monitor cytotoxicity in HepG2 cells - 16 hour (AID 1224876); note: nearly all actives have a fitted effect of over 45% in size; note: potency is the fitted concentration of half-maximal effect
Outline: (§5)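 Continuous culture of HepG2 cells with a membrane-impermeant DNA dye; rising fluorescence marks dead cells. Compound exposure lasted up to 40 h at 37 C, with reads every 8 h from 0 h.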

[9] = A CellTox Green Cytotoxicity Assay to monitor cytotoxicity in HepG2 cells - 24 hour (AID 1224878); note: nearly all actives have a fitted effect of over 45% in size; note: potency is the fitted concentration of half-maximal effect
Outline: as §5

[10] = A CellTox Green Cytotoxicity Assay to monitor cytotoxicity in HepG2 cells - 40 hour (AID 1224879); note: nearly all actives have a fitted effect of over 40% in size; note: potency is the fitted concentration of half-maximal effect
Outline: as §5

[11] = A CellTox Green Cytotoxicity Assay to monitor cytotoxicity in HEK293 cells - 32 hour (AID 1224881); note: nearly all actives have a fitted effect of over 40% in size; note: potency is the fitted concentration of half-maximal effect
Outline: as §2

[12] = qHTS RealTime-Glo MT Cell Viability Assay in HepG2 cells - 24 hour (AID 1224867); note: nearly all actives have a fitted effect of over 50% in size; note: potency is the fitted concentration of half-maximal effect
Outline: (§6)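 Compound treatment began 5 h after plating HepG2 cells (600/well) with NanoLuc luciferase and prosubstrate. Plates stayed at 37 C for 40 h; luminescence was captured at six time points, 0 h through 40 h.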

[13] = A CellTox Green Cytotoxicity Assay to monitor cytotoxicity in HEK293 cells - 40 hour (AID 1224871); note: nearly all actives have a fitted effect of over 45% in size; note: potency is the fitted concentration of half-maximal effect
Outline: as §2

[14] = qHTS RealTime-Glo MT Cell Viability Assay in HEK293 cells - 16 hour (AID 1224872); note: nearly all actives have a fitted effect of over 50% in size; note: potency is the fitted concentration of half-maximal effect; for activity change, negative = cytotoxicity: top concentration of the series differs between compounds
Outline: as §1

[15] = qHTS RealTime-Glo MT Cell Viability Assay in HepG2 cells - 32 hour (AID 1224877); note: nearly all actives have a fitted effect of over 55% in size; note: potency is the fitted concentration of half-maximal effect
Outline: as §6

[16] = qHTS RealTime-Glo MT Cell Viability Assay in HEK293 cells - 0 hour (AID 1224880)
Outline: as §4

[17] = qHTS assay to identify small molecule antagonists of the estrogen related receptor (ERR) signaling pathway from Tox21 library (AID 1224848)
Outline: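 Reading was by luminescence 30 min after ONE-Glo addition. Before that, ERR cells at 2,000 per well had rested 6 h at 37 C/5% CO2 and then received pin-tooled compounds in DMSO for 18 h at 37 C.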

[18] = qHTS assay to identify small molecule agonists of the estrogen related receptor (ERR) signaling pathway from Tox21 library (AID 1224849; calls by dose curve; note: nearly all actives have a fitted effect of over 15% in size); details: ERR reporter cell line, ONE-Glo luciferase, 18 h; at 92.4 µM (top of the series) unless noted
Outline: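 We plated ERR reporter cells, waited 6 h, added compounds in DMSO by pin tool and incubated them 18 h at 37 C. ONE-Glo was then added and luminescence read after 30 min.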

Row | SMILES | Potency [1] | Potency [2] | Potency [3] | Potency [4] | Potency [5] | Potency [6] | Potency [7] | Potency [8] | Potency [9] | Potency [10] | Potency [11] | Potency [12] | Potency [13] | Potency [14] | max response [6] | Potency [15] | Potency [16] | Potency [17] | activity change, positive = activation [18] | activity change, negative = cytotoxicity [16]
1 | O=C(Nc1cccc(C(F)(F)F)c1)c1cc(Br)cc(Br)c1O | 16 µM (active) | 4.36 µM (active) | inactive | 21.9 µM (active) | inactive | 3.89 µM (active) | inactive | inactive | 19.5 µM (active) | 19.5 µM (active) | inactive | – | – | – | – | – | – | – | – | –
2 | O=[N+]([O-])c1cc([N+](=O)[O-])c2ccc(S(=O)(=O)O)cc2c1O | inactive | inactive | inactive | inactive | inactive | – | inactive | inactive | – | inactive | inactive | inactive | inactive | inactive | -17.1% | inactive | inactive | – | – | –
3 | [Cl][Bi]([Cl])([c]1ccccc1)([c]1ccccc1)[c]1ccccc1 | 35.5 µM (active) | 2.44 µM (active) | inactive | 7.71 µM (active) | 10.9 µM (active) | 1.94 µM (active) | 27.4 µM (active) | – | 7.71 µM (active) | 4.87 µM (active) | 24.4 µM (active) | 6.88 µM (active) | 24.4 µM (active) | 4.87 µM (active) | – | 6.88 µM (active) | – | – | – | –
4 | COc1cccc2c1C(=O)c1c(O)c3c(c(O)c1C2=O)C[C@@](O)(C(=O)CO)C[C@@H]3O[C@H]1C[C@H](N)[C@H](O[C@@H]2CCCCO2)[C@H](C)O1 | – | 0.239 µM (active) | inactive | 1.9 µM (active) | – | 0.19 µM (active) | inactive | – | – | 1.51 µM (active) | inactive | 2.13 µM (active) | inactive | – | – | 1.9 µM (active) | inactive | 4.22 µM (active) | -55.4% [at 42.5 µM] | –
5 | On1ccccc1=S | – | 4.32 µM (active) | inactive | 0.485 µM (active) | – | 3.85 µM (active) | – | 1.93 µM (active) | 0.432 µM (active) | 0.385 µM (active) | 1.22 µM (active) | 0.544 µM (active) | 1.09 µM (active) | 3.85 µM (active) | – | 0.485 µM (active) | inactive | 1.21 µM (active) | -71.1% | –
6 | O=c1c(-c2ccccc2)c1-c1ccccc1 | – | 13.4 µM (active) | inactive | 15.1 µM (active) | 23.9 µM (active) | 10.7 µM (active) | 5.35 µM (active) | inactive | 10.7 µM (active) | 10.7 µM (active) | 5.35 µM (active) | 16.9 µM (active) | 5.35 µM (active) | 15.1 µM (active) | – | – | inactive | 8.41 µM (active) | -61.4% [at 42.5 µM] | –
7 | [O-][n+]1ccccc1SSc1cccc[n+]1[O-] | – | 1.31 µM (active) | – | 0.165 µM (active) | – | 1.17 µM (active) | 4.65 µM (active) | 9.28 µM (active) | 1.47 µM (active) | 0.329 µM (active) | 2.93 µM (active) | 0.208 µM (active) | 1.31 µM (active) | 1.31 µM (active) | – | – | – | 0.259 µM (active) | -64% [at 19 µM] | -7.04% [at 15.8 µM]
8 | Clc1ccc(C(Cn2ccnc2)OCc2ccc(Sc3ccccc3)cc2)c(Cl)c1 (centres undefined) | inactive | inactive | inactive | inactive | inactive | – | inactive | inactive | inactive | inactive | inactive | inactive | inactive | inactive | -2.43% | inactive | inactive | – | – | –
9 | C=CC(=O)OCC(CO)(COCC(COC(=O)C=C)(COC(=O)C=C)COC(=O)C=C)COC(=O)C=C | – | – | inactive | 4.31 µM (active) | 3.42 µM (active) | 2.42 µM (active) | 54.3 µM (active) | – | 48.4 µM (active) | 15.3 µM (active) | 43.1 µM (active) | 4.31 µM (active) | 27.2 µM (active) | 3.05 µM (active) | – | 3.84 µM (active) | inactive | – | – | –
10 | CCCCCOc1ccccc1/C(=C\SC)n1ccnc1 | – | – | inactive | inactive | inactive | – | inactive | inactive | inactive | – | inactive | inactive | inactive | – | – | – | inactive | 21.1 µM (active) | -47.2% [at 42.5 µM] | –
11 | Cc1[nH]nc2c1N=C(c1ccccc1Cl)c1cc([N+](=O)[O-])ccc1N2 | 80 µM (active) | – | inactive | inactive | inactive | – | inactive | inactive | inactive | inactive | inactive | inactive | inactive | – | – | – | – | – | – | –
12 | CCCCN(CCCC)c1ccc(C(=O)c2ccccc2C(=O)O)c(O)c1 | – | inactive | inactive | inactive | inactive | – | – | inactive | – | – | – | inactive | – | inactive | -24.6% | inactive | inactive | 55 µM (active) | -39.4% | –
13 | NNc1nc(-c2ccccc2)cs1 | – | – | inactive | inactive | – | – | inactive | inactive | inactive | inactive | inactive | inactive | inactive | – | – | – | inactive | – | -30.7% | –
14 | NNc1nc(-c2ccc(N)cc2)cs1 | – | – | inactive | inactive | inactive | 21.9 µM (active) | inactive | inactive | inactive | inactive | inactive | inactive | inactive | inactive | – | inactive | inactive | 61.1 µM (active) | -40.8% | –
